The values that follow come from the supplement of paper PMC11417369.

In all, about 25,000 sequences were measured (“ln(normalized median fluorescence intensity)”: median about 9.3, highest 2% from about 10 on). The sample as a whole holds a higher share of the highest values than the screen did.

The subject of the assay is PF3D7_0420300 AP2 domain 1 (GST-tagged). Briefly: gcPBM binding intensity (ln(normalized median fluorescence intensity)); higher = stronger DNA binding. In a few lines:
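Binding intensity values are the highest Masliner-normalised natural-log median intensity among replicate spots of either probe orientation. The binding step lasted 1 h in 1× PBS with 1% milk, 0.2 mg/ml BSA, 0.5% salmon testes DNA and 0.03% Triton X-100, using GST-tagged P. falciparum DNA-binding domains expressed in E. coli on an Agilent 4 × 180k array of primer-extended double-stranded 36-bp intergenic genomic probes plus negative controls. Alexa488 anti-GST antibody and a 488 nm scan detected bound protein.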
With “ATATTTCATCTAGCTACACACATATAATAAATTATT [CACACA_site4094]”, the “gcPBM binding intensity (ln)” value was 9.53. For “TAAAAGGATACATATACACACATATATATATATATA [CACACA_site2791]”, the “gcPBM binding intensity (ln)” value is 9.32. As for “TAAATAATGTAAAAAACATCATCAAAATGTTAATTA [CACACA_negctrl_site1768]”, the “gcPBM binding intensity (ln)” value was 9.09. In the case of “TTTTTGCAAAAAGAAATAATTTTATTTTAGTTCGGA [CACACA_negctrl_site1718]” it was 8.78; in that of “TATATTTATTATAATTGTACATAAAATAAACTAAGA [XGTACX_site4318]”, 9.19. Next, “AAAAAAAACAGACACACACACAAATACATACACAAA [CACACA_site705]”: 10; “TATTTTAATTATAAATTTAAAAAAAAAAAGAAAAAA [CACACA_negctrl_site1674]”: 9.01. In the case of “TTTTGTTATTATAAATAGTAACATTTGTGAATATAT [TGCATGCA_negctrl_site132]” it was 8.92; in that of “AACAACTATTACTGCACACATTCTTACACTATATAA [CACACA_site654]”, 9.75. Consider “TGTATCCATATTTGTTCACACACACCCATATTTATA [CACACA_site9190]”, for which the “gcPBM binding intensity (ln)” value worked out at 10.

Consider “AATAAAAAGGAACACACACACACACCGATATATATA [CACACA_site5895]”, for which the “gcPBM binding intensity (ln)” value is 10.2.

As to “AGCACGCACAGACACACACACATATTTATATTTATA [CACACA_site6291]”, the “gcPBM binding intensity (ln)” value was 9.94. Next, “TACACAAAAATAAACACACACACATATATATATATA [CACACA_site1000]”: 9.78. Take “TATAAATAAATAAACACACACAAATAAAATAAAAAA [CACACA_site7623]”: the “gcPBM binding intensity (ln)” value turned out to be 10.1. In the case of “TATATATATATATACACACACACACCGATATATATA [CACACA_site8813]” it was 10.2. As for “AACATACAGAAACACACACACACACCCACACCCACA [CACACA_site493]”, the “gcPBM binding intensity (ln)” value came to 10.3. In the case of “ACACGCACATATATATAAATATATATATATATAAAT [CACACA_negctrl_site1781]” it was 9.21; in that of “GGAATAATATAAAACACACACATAAATATAAATATA [CACACA_site3376]”, 9.9. In the case of “TGATGATATAAAAACACACACATATAATATAATACT [CACACA_site1208]” it was 10; in that of “AATAAACATATATACACACACAAAAAAAAAAACATA [CACACA_site424]”, 10.2; in that of “AATTAAAATAATAATACACACATCATAGAAAAAGAC [CACACA_site292]”, 10.4. In the case of “TTTTAAGAATAAAATTGTACACATACATGTGTTCGC [XGTACX_site438]” it was 9.09; in that of “AAAAAAAATAAAAATAGTACTCAAAAAATTATGAAT [XGTACX_site3073]”, 9.19.

On to “ATATAATGATGGAAAAGAAAAGAAATAAAAAAAAAA [CACACA_negctrl_site1170]”, for which the “gcPBM binding intensity (ln)” value was 9.21.
